For 8 compounds, growth results are on record in PubChem BioAssay (NCI).

Holding throughout (test): NCI-60 one-dose screen, 48 h (100 = growth as untreated, 0 = no growth, -100 = all killed)
In assay [1] the test system is HCT-15 colon. The following applies: 10 µM unless noted.
Assay [2] has as its system HT29 colon. The following applies: 10 µM unless noted.
Assay [3] has as its system SNB-75 CNS. The following applies: 10 µM unless noted.
Assay [4] concerns SNB-19 CNS. The following applies: 10 µM unless noted.
The test system of assay [5] is U251 CNS. The following applies: 10 µM unless noted.
Assay [6] deals with PC-3 prostate. The following applies: 10 µM unless noted.
Assay [7] concerns SK-MEL-5 melanoma. The following applies: 10 µM unless noted.
For assay [8], the system named is UACC-62 melanoma. The following applies: 10 µM unless noted.
The subject of assay [9] is LOX IMVI melanoma. The following applies: 10 µM unless noted.
For assay [10], the system named is SK-MEL-28 melanoma. The following applies: 10 µM unless noted.
The subject of assay [11] is SK-MEL-2 melanoma. The following applies: 10 µM unless noted.
The test system of assay [12] is SN12C renal. The following applies: 10 µM unless noted.
The subject of assay [13] is UO-31 renal. The following applies: 10 µM unless noted.
Assay [14] relates to TK-10 renal. The following applies: 10 µM unless noted.
In assay [15] the test system is ACHN renal. The following applies: 10 µM unless noted.
Assay [16] concerns CAKI-1 renal. The following applies: 10 µM unless noted.
For assay [17], the system named is A498 renal. The following applies: 10 µM unless noted.
In assay [18] the test system is MOLT-4 leukemia. The following applies: 10 µM unless noted.
Assay [19] deals with CCRF-CEM leukemia. The following applies: 10 µM.

SMILES strings stand for the structures. About 83,000 compounds went through this panel and 20% of them were active in at least one assay; those are over-represented in the sample as a whole.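 Step 1: grow cells in 96-well plates. Step 2: add test compound at a single concentration. Step 3: incubate 48 h. Step 4: record percent growth.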 A number with no mark means an inactive call. Active and inactive are the calls of the source. The calls were made as follows: active = growth percent below 10; inactive = the rest.

For the compound `O=C1CCNC1`, the growth is 101% in assay [1]; 106% in [2]; 100% in assay [3]; 102% in assay [4]; 87.4% in assay [5]; 95.7% in assay [6]. Besides, the growth in assay [7] is 104%; in assay [8] it was 103%; in assay [9], 113%; in [10], 102%; in [11], 109%; in assay [12], 103%. Besides, the growth in assay [13] was 92.1%; in [14] it was 100%; in assay [15], 101%; in [16], 113%; in assay [17] it was 94.9%; in [18] it was 98.8%.

Take `COc1ccc(-c2nnc(SCC(=O)Nc3ccc(C(=O)/C=C/c4cc(OC)c(OC)c(OC)c4)cc3)n2-c2ccccc2)cc1OC`: the growth was 8.91% [100 µM] (active) in assay [1]; 3.6% [100 µM] (active) in assay [2]; -22% [100 µM] (active) in [3]; -19.9% [100 µM] (active) in assay [4]; -96.9% [100 µM] (active) in [5]; 10.9% [100 µM] in assay [6]. Further, the growth in [7] is -14.6% [100 µM] (active); in assay [8], -42.9% [100 µM] (active); in assay [9], -88.5% [100 µM] (active); in assay [10], 18.3% [100 µM]; in [11] it was -26.1% [100 µM] (active); in assay [12], 31.8% [100 µM]. The growth in assay [13] is 67.5% [100 µM]; in [14], -42.5% [100 µM] (active); in assay [15], 1.79% [100 µM] (active); in assay [16], 1.67% [100 µM] (active); in assay [17], -69.7% [100 µM] (active); in [18], 44.5% [100 µM].

Take `Cc1ccc(NC(=O)CCl)cc1Cl`: the growth in [1] is 80.9%; in assay [2] it was 107%; in [3], 91%; in assay [4], 94.5%; in assay [5], 80.5%; in [6] it was 86.8%. The growth in assay [7] was 87.2%; in assay [8], 80.5%; in assay [9], 6.84% (active); in assay [10] it was 107%; in [11] it was 85.1%; in assay [12], 93.6%. For the same compound, the growth was 98.5% in assay [13]; 103% in [14]; 92.3% in assay [15]; 90.8% in [16]; 119% in [17]; 81.8% in [18].

With `CCCC[N+](C)(N)CCCC`, the growth in assay [1] was 98%; in assay [2] it was 101%; in assay [3], 93.3%; in assay [4] it was 104%; in [5] it was 106%; in assay [6] it was 90.5%. The growth in assay [7] is 108%; in assay [8], 105%; in assay [9], 87.3%; in [10] it was 109%; in assay [11] it was 108%; in assay [12], 104%. Moreover, the growth was 91.7% in assay [13]; 109% in assay [14]; 99.7% in assay [15]; 94.4% in assay [16]; 115% in [17]; 94.6% in [18].

Regarding `Cn1c2ccccc2c2ccccc21`, the growth in assay [1] is 107%; in [2] it was 104%; in assay [3] it was 85.5%; in assay [4], 98.3%; in assay [5], 96.5%; in [6] it was 105%. Further, the growth in [7] was 105%; in assay [8] it was 101%; in [9] it was 95.8%; in assay [10], 102%; in assay [11], 99.4%; in [12] it was 107%. Further, the growth is 75% in [13]; 97.5% in assay [14]; 105% in assay [15]; 101% in [16]; 115% in assay [17]; 92.5% in assay [19]. For the same compound, the growth in assay [18] was 89.7%.

Take `CC(O)c1cc[cH-]c1.[Fe+2].c1cc[cH-]c1` (stereo not given): the growth is 95.3% in assay [1]; 110% in [2]; 92% in assay [3]; 105% in [4]; 98.2% in assay [5]; 98.2% in assay [6]. Also, the growth in [7] was 98.2%; in assay [8], 108%; in assay [9], 126%; in assay [10], 112%; in assay [11], 109%; in [12], 98.9%. The growth is 86.5% in assay [13]; 96% in assay [14]; 89.8% in [15]; 88% in assay [16]; 103% in assay [17]; 89.3% in assay [18].

On to `CCOC(=O)/C(C#N)=C(/CC)OCC`, for which the growth in assay [1] is 109%; in assay [2], 103%; in assay [3], 90.8%; in assay [4], 106%; in assay [5], 103%; in assay [6], 93.6%. Also, the growth in assay [7] is 110%; in assay [8], 110%; in assay [9], 91.4%; in [10] it was 106%; in assay [11] it was 91.7%; in assay [12], 109%. Besides, the growth in assay [13] was 84.1%; in assay [14], 91.9%; in assay [15], 94.6%; in assay [16], 95.4%; in assay [17], 122%; in assay [18], 85%.

Take `CC(O)CN(CC(C)O)N(CC(C)O)CC(C)O` (stereo not given): the growth in assay [1] is 93.6%; in assay [2], 99.3%; in assay [3], 93.1%; in assay [4], 99.1%; in assay [5], 90.9%; in assay [6], 99.4%. In addition, the growth is 105% in assay [7]; 102% in assay [8]; 93.7% in assay [9]; 107% in [10]; 121% in [11]; 107% in assay [12]. The growth was 91.1% in assay [13]; 99.3% in assay [14]; 99% in [15]; 98.9% in assay [16]; 104% in assay [17]; 102% in [18].
